Reference: the supplement of paper PMC12350171
Counter-ions that a name gives are not always drawn.

Columns and labels:
Conditions in all cases: 20 µM
[1] = test system: Haemophilus parainfluenzae; assay: growth AUC normalised to DMSO control (fraction of control); higher = less growth inhibition, active = hit call of the paper
Outline: (§1)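 Three biological replicates were carried out, with OD578 read hourly for 24 h. Before inoculation at a starting OD578 of 0.01, pathogens were passaged anaerobically twice; plates were pre-reduced mGAM containing 20 μM compound and 1% DMSO, sealed with breathable membranes, and the Haemophilus parainfluenzae medium carried added hemin and NAD. Area under each growth curve was calculated by the trapezoidal rule up to the exponential-to-stationary transition and normalised to DMSO controls on the same plate.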

[2] = test system: Salmonella enterica typhimurium; assay: as above
Outline: as §1

Shigella flexneri = assay: as above
Outline: as §1

Vibrio cholerae = assay: as above
Outline: as §1

[3] = test system: Yersinia pseudotuberculosis; assay: as above
Outline: as §1

P. vulgatus RND KO = assay: growth AUC normalised to DMSO control (median) (fraction of control); higher = less growth inhibition, active = hit call of the paper
Outline: (§2)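 In 96-well plates of mGAM seeded at OD578 0.01, strains that had been passaged twice overnight without oxygen were exposed to approved-drug library compounds at 20 μM with 1% DMSO. Hourly OD578 readings were taken for 24 h in an anaerobic incubator. The trapezoidal-rule area under the curve, with curves truncated at entry into stationary phase, was expressed relative to same-plate vehicle wells as the median of three biological replicates.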

P. vulgatus WT = assay: as above
Outline: as §2

[4] = test system: S. enterica typhimurium WT; assay: as above
Outline: as §2

[5] = test system: S. enterica typhimurium tolC KO; assay: as above
Outline: as §2

Measured: growth AUC normalised to DMSO control
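Throughout, for growth AUC normalised to DMSO control (median): active when median AUC fell below 0.1.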

NC[C@@H]1O[C@@H](O[C@H]2[C@H](O)[C@@H](O[C@H]3O[C@H](CO)[C@@H](O)[C@H](N)[C@H]3O)[C@H](N)C[C@@H]2N)[C@@H](O)[C@H](O)[C@H]1O [Kanamycin A sulfate]
inactive: [1] 0.976

Cc1ccc(-c2ncc(Cl)cc2-c2ccc(S(C)(=O)=O)cc2)cn1 [Etoricoxib]
inactive: [1] 1

COc1cc(C)c(/C=C/C(C)=C/C=C/C(C)=C/C(=O)O)c(C)c1C [Acitretin]
inactive: [1] 0.995

C[C@H](CCC(=O)O)[C@H]1CC[C@H]2[C@@H]3C(=O)C[C@@H]4CC(=O)CC[C@]4(C)[C@H]3CC(=O)[C@]12C [Dehydrocholic acid]
inactive: [1] 0.972

CCCNCC(O)COc1ccccc1C(=O)CCc1ccccc1 (stereo unspecified) [Propafenone hydrochloride]
inactive: [1] 1.01

Nc1ccc(S(=O)(=O)Nc2ncccn2)cc1 [Sulfadiazine]
inactive: [1] 1.01

O=C1CCC(N2C(=O)c3ccccc3C2=O)C(=O)N1 (stereo unspecified) [Thalidomide]
inactive: [1] 0.97

CCOC(=O)n1ccn(C)c1=S [Carbimazole]
inactive: [1] 0.99

CN(C)CCC=C1c2ccccc2CCc2ccccc21 [Amitryptiline hydrochloride]
inactive: [1] 0.958

C/C=C(/C(=C/C)c1ccc(O)cc1)c1ccc(O)cc1 [Dienestrol]
inactive: [1] 0.999

Nc1nc2c(ncn2COCCO)c(=O)[nH]1 [Acyclovir]
inactive: [1] 1.01

CNc1ncnc2c1ncn2[C@@H]1O[C@H](CO)[C@@H](O)[C@H]1O [N6-methyladenosine]
inactive: [1] 1.01

CN(C)CCCN1c2ccccc2Sc2ccccc21 [Promazine hydrochloride]
inactive: [1] 0.841

CC(C)NCC(O)c1ccc2ccccc2c1 (stereo unspecified) [Pronethalol hydrochloride]
inactive: [1] 1

O=C(OCC(O)CO)c1ccccc1Nc1ccnc2cc(Cl)ccc12 (stereo unspecified) [Glafenine hydrochloride]
inactive: [1] 0.978

CN(C)[C@@H]1C(=O)C(C(=O)NCNCCCC[C@H](N)C(=O)O)=C(O)[C@@]2(O)C(=O)C3=C(O)c4c(O)cccc4[C@@](C)(O)[C@H]3C[C@@H]12 [Lymecycline]
inactive: [1] 0.935

NCc1ccc(S(N)(=O)=O)cc1 [Mafenide hydrochloride]
inactive: [1] 1

COCCOC(=O)C1=C(C)NC(C)=C(C(=O)OC/C=C/c2ccccc2)C1c1cccc([N+](=O)[O-])c1 (stereo unspecified) [Cilnidipine]
inactive: [1] 1

CC(C)OC(=O)C(C)(C)Oc1ccc(C(=O)c2ccc(Cl)cc2)cc1 [Fenofibrate]
inactive: [1] 0.961

C1CCC(C(CC2CCCCN2)C2CCCCC2)CC1 (stereo unspecified) [Perhexiline maleate]
inactive: [1] 0.977

CCCC1C(=O)N2C(N(C)C)=Nc3ccc(C)cc3N2C1=O (stereo unspecified) [Azapropazone]
inactive: [1] 0.968

O=C(O)c1ccccc1C(=O)Nc1ccc(S(=O)(=O)Nc2nccs2)cc1 [Phthalylsulfathiazole]
inactive: [1] 1

Cc1cc2c(s1)Nc1ccccc1N=C2N1CCN(C)CC1 [Olanzapine]
inactive: [1] 1.02

Nc1ncnc2c1ncn2C1OC(COP(=O)(O)O)C(O)C1O (stereo unspecified) [Adenosine 5'-monophosphate monohydrate]
inactive: [1] 0.982

CC[C@H]1OC(=O)[C@H](C)[C@@H](O[C@H]2C[C@@](C)(OC)[C@@H](O)[C@H](C)O2)[C@H](C)[C@@H](O[C@@H]2O[C@H](C)C[C@H](N(C)C)[C@H]2O)[C@](C)(OC)C[C@@H](C)C(=O)[C@H](C)[C@@H](O)[C@]1(C)O [Clarithromycin]
active: [1] 0.0384

CC(=O)N[C@@H](CS)C(=O)O [Acetylcysteine]
inactive: [1] 1.07

O=C(O)/C=C/c1ccc(Cn2ccnc2)cc1 [Ozagrel hydrochloride]
inactive: [1] 1.03

COc1ccccc1N1CCN(CCCNc2cc(=O)n(C)c(=O)n2C)CC1 [Urapidil hydrochloride]
inactive: [1] 0.979

CC1(C)O[C@@H]2C[C@H]3[C@@H]4CCC5=CC(=O)CC[C@]5(C)[C@@]4(F)[C@@H](O)C[C@]3(C)[C@]2(C(=O)CCl)O1 [Halcinonide]
inactive: [1] 1

CC1=C(CC(=O)O)c2cc(F)ccc2/C1=C\c1ccc([S+](C)[O-])cc1 (stereo unspecified) [Sulindac]
inactive: [1] 0.942

OCC(O)CN1CCN(c2ccccc2)CC1 (stereo unspecified) [Dropropizine]
inactive: [1] 1.07

N=C(N)NC(=O)c1nc(Cl)c(N)nc1N [Amiloride hydrochloride dihydrate]
inactive: [1] 1.03

CN(C)CCN(Cc1ccccc1)c1ccccn1 [Tripelennamine hydrochloride]
inactive: [1] 1.01

O=C1NCCN1c1ncc([N+](=O)[O-])s1 [Niridazole]
active: [1] 0.392

CC[C@H](C)[C@H]1O[C@]2(C=C[C@@H]1C)C[C@@H]1C[C@@H](C/C=C(\C)[C@@H](O[C@H]3C[C@H](OC)[C@@H](O[C@H]4C[C@H](OC)[C@@H](O)[C@H](C)O4)[C@H](C)O3)[C@@H](C)/C=C/C=C3\CO[C@@H]4[C@H](O)C(C)=C[C@@H](C(=O)O1)[C@]34O)O2.CO[C@H]1C[C@H](O[C@H]2[C@H](C)O[C@@H](O[C@@H]3/C(C)=C/C[C@@H]4C[C@@H](C[C@]5(C=C[C@H](C)[C@@H](C(C)C)O5)O4)OC(=O)[C@@H]4C=C(C)[C@@H](O)[C@H]5OC/C(=C\C=C\[C@@H]3C)[C@]54O)C[C@@H]2OC)O[C@@H](C)[C@@H]1O [Avermectin B1]
inactive: [2] 1.02 | Shigella flexneri 1.03 | Vibrio cholerae 1.02 | [3] 1.01

CC(C)N(CCC(C(N)=O)(c1ccccc1)c1ccccn1)C(C)C (stereo unspecified) [Disopyramide]
inactive: [1] 0.997 | [2] 0.993 | Shigella flexneri 0.988 | Vibrio cholerae 0.983 | [3] 0.996 | P. vulgatus RND KO 1 | P. vulgatus WT 0.998 | [4] 1 | [5] 0.983

C[N+](C)(C)CCCCCCCCCC[N+](C)(C)C [Decamethonium bromide]
inactive: [1] 1.03 | [2] 1 | Shigella flexneri 1.03 | Vibrio cholerae 1.07 | [3] 1 | P. vulgatus RND KO 0.997 | P. vulgatus WT 1.07 | [4] 1.01 | [5] 1

CCCC(C)(COC(N)=O)COC(=O)NC(C)C (stereo unspecified) [Carisoprodol]
inactive: [1] 0.843 | [2] 1 | Shigella flexneri 0.977 | Vibrio cholerae 0.948 | [3] 1 | P. vulgatus RND KO 1 | P. vulgatus WT 1.02 | [4] 1 | [5] 0.979

C#C[C@]1(O)CC[C@H]2[C@@H]3CCC4=CC(=O)CC[C@]4(C)[C@H]3CC[C@@]21C [Ethisterone]
inactive: [1] 1.02 | [2] 1.01 | Shigella flexneri 1.02 | Vibrio cholerae 1.02 | [3] 1 | P. vulgatus RND KO 1.05 | P. vulgatus WT 1.04 | [4] 1.02 | [5] 0.998

C[C@]12CCC(=O)C=C1CC[C@@H]1[C@@H]2C(=O)C[C@]2(C)C(=O)CC[C@@H]12 [Adrenosterone]
inactive: [1] 1.01 | [2] 0.996 | Shigella flexneri 1.01 | Vibrio cholerae 1 | [3] 0.993 | P. vulgatus RND KO 0.986 | P. vulgatus WT 1.02 | [4] 1.01 | [5] 0.992

CCN(C(C)=O)c1cccc(-c2ccnc3c(C#N)cnn23)c1 [Zaleplon]
inactive: [1] 0.975 | [2] 0.978 | Shigella flexneri 0.954 | Vibrio cholerae 0.97 | [3] 1 | P. vulgatus RND KO 1 | P. vulgatus WT 1 | [4] 1 | [5] 0.992

CCC1(c2ccc(N)cc2)CCC(=O)NC1=O (stereo unspecified) [Glutethimide, para-amino]
inactive: [1] 1.04 | [2] 1.01 | Shigella flexneri 1 | Vibrio cholerae 1.04 | [3] 0.988 | P. vulgatus RND KO 1.02 | P. vulgatus WT 1.04 | [4] 1.02 | [5] 0.993

O=c1[nH]c2ccccc2n1C1CCN(CCCC(c2ccc(F)cc2)c2ccc(F)cc2)CC1 [Pimozide]
inactive: [1] 0.788 | [2] 0.998 | Shigella flexneri 1 | Vibrio cholerae 1.07 | [3] 1.02 | P. vulgatus RND KO 1.14 | P. vulgatus WT 1 | [4] 0.998 | [5] 0.971

C=C1CC[C@@]2(O)[C@H]3Cc4ccc(O)c5c4[C@@]2(CCN3CC2CC2)[C@H]1O5 [Nalmefene hydrochloride]
inactive: [1] 0.969 | [2] 1.01 | Shigella flexneri 1.03 | Vibrio cholerae 1.02 | [3] 1.03 | P. vulgatus RND KO 1 | P. vulgatus WT 1.03 | [4] 1 | [5] 1.01

C[CH2][Hg][S]c1ccccc1C(=O)[O-].[Na+] [Thimerosal]
active: [2] 0.932 | Shigella flexneri 0.828 | P. vulgatus RND KO 0.0191
inactive: [1] 1.2 | Vibrio cholerae 0.935 | [3] 1 | P. vulgatus WT 0.341 | [4] 0.91 | [5] 0.956

CC(Cc1ccc(O)cc1)NCC(O)c1cc(O)cc(O)c1 (stereo unspecified) [Fenoterol hydrobromide]
inactive: [1] 0.991 | [2] 1.01 | Shigella flexneri 0.962 | Vibrio cholerae 1.01 | [3] 0.998 | P. vulgatus RND KO 1.03 | P. vulgatus WT 1.03 | [4] 1.01 | [5] 1

C#C[C@]1(O)CC[C@H]2[C@@H]3CCC4=CC(=O)CCC4=C3C=C[C@@]21CC [Gestrinone]
inactive: [1] 1.03 | [2] 0.989 | Shigella flexneri 1.03 | Vibrio cholerae 1.01 | [3] 1.01 | P. vulgatus RND KO 1.01 | P. vulgatus WT 1.07 | [4] 1.01 | [5] 0.986
